Source: PubChem BioAssay
Hits are enriched below; roughly 7.6% of the tested compounds scored in any of these assays.
hERG WT inh: blocks the wildtype human KCNH2 potassium channel. Q12809. activity change, % at 1.84 µM. U2OS, BacMam KCNH2, thallium flux FluxOr; active compounds read low. actives 0.37% (n = 340,000);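 active = maximum activity change below -70%; inconclusive = maximum activity change between -70% and -50%; inactive = maximum activity change above -50%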; also: % is scaled to controls: 0 for no effect and ±100 for the full control effect
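U2OS cells transduced with wild-type KCNH2 virus are loaded with FluxOr dye for 45 min, and thallium flux is measured in kinetic reads before and after stimulation buffer. Rate constants are normalized to DMSO controls.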
KCNH2 3.1 inh: blocks the human KCNH2 3.1 channel isoform | U2OS KCNH2 3.1, thallium flux FluxOr; active compounds read low | activity change, % (tested at about 1.8 µM) | actives 0.95% (n = 340,000) | AID 720553;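 active = maximum activity change below -70%; inconclusive = maximum activity change from -70% to -50%; inactive = maximum activity change above -50%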;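 also: thallium influx rate constant from kinetic fluorescence after stimulation buffer; % is scaled to controls: 0 for no effect and ±100 for the full control effect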
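Measured as rate of thallium-driven FluxOr signal in transduced U2OS cells carrying the 3.1 channel, read kinetically for 2 min upon stimulation; values are rate constants scaled to DMSO control wells.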
MCF10A rereplic: inducers of DNA re-replication in MCF 10A breast cells. Potency, µM (series often up to 46.1 µM), for the others: top-dose activity, positive = re-replication, usual class: activators. actives 2.9% (n = 350,000). MCF 10A DNA re-replication, Hoechst nuclear intensity, 48 h; also: potency is read from the fitted curve at half-maximal effect; % of control where 0% means no effect; nearly all actives have a fitted effect of over 50% in size
SW480 rereplic: induces DNA re-replication in SW480 colon adenocarcinoma cells; Potency, µM (highest dose often 46.1 µM), without a hit: at the top dose re-replication activation, hits mostly activators; SW480 DNA re-replication, Hoechst DNA content imaging, 48 h; AID 624297; actives 1.8% (n = 340,000); also: potency is read from the fitted curve at half-maximal effect; % of control where 0% means no effect; nearly all actives have a fitted effect of over 55% in size
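Quantitative HTS format with DMSO vehicle controls; 48 hr drug incubation at 37 C, then 40 min Hoechst staining and scanning imager measurement at 405 nm excitation.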
KB-3-1 cytotox: KB-3-1 parental cell cytotoxicity | KB-3-1 viability, CellTiter-Glo ATP luminescence, 72 h | Potency, µM (highest dose often 46.1 µM), usual class: cytotoxic | actives 1.4% (n = 400,000) | AID 1347075; also: potency is read from the fitted curve at half-maximal effect; % is scaled to controls: 0 for no effect and ±100 for the full control effect; nearly all actives have a fitted effect of over 60% in size
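Screening of KB-3-1 cells (DMEM, 10% FBS, phenol-red free) ran from lowest to highest compound concentration; after 72 h at 37 °C viability was read luminescently and curves fitted.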
KB-V1 cytotox: KB-V1 MDR subline cytotoxicity; AID 1347076; KB-V1 MDR cells viability, CellTiter-Glo, 72 h; Potency, µM (titrated, usually from 46.1 µM), actives largely listed as cytotoxic; actives 3.4% (n = 400,000); also: potency is read from the fitted curve at half-maximal effect; % is scaled to controls: 0 for no effect and ±100 for the full control effect; nearly all actives have a fitted effect of over 60% in size
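Potencies derive from concentration-effect curves fitted to normalized luminescence (CellTiter-Glo) of KB-V1 cells treated for 72 h at 37 degrees C in phenol-red-free DMEM containing 10% FBS.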
* hit, by the source's call. Unless noted, calls follow the shape of the dose curve; as a rule, active = well fitted curve in the direction sought with a large enough effect; inconclusive = small, poorly fitted or top-dose-only effect, or another doubt; inactive = no such curve, though single readings can be large; an effect the other way counts as inactive or inconclusive.

What do the screens show for `Cc1ccc(OCc2cc(C(=O)N3CCCC(O)C3)no2)cn1` (stereo not drawn)?
hERG WT inh: 3; KCNH2 3.1 inh: 13; MCF10A rereplic: -1%; SW480 rereplic: inconclusive; KB-3-1 cytotox: inactive; KB-V1 cytotox: inactive

How did c1ccc(-c2nnc3sc(-c4cc5ccccc5o4)nn23)cc1 do in these assays?
hERG WT inh: -5; KCNH2 3.1 inh: -12; MCF10A rereplic: 18µM*; SW480 rereplic: inconclusive; KB-3-1 cytotox: inactive; KB-V1 cytotox: inactive

How did COC(=O)CNC(c1ccccc1)c1cc(Br)ccc1NC(=O)CCN1CCOCC1 (stereo not drawn) do in these assays?
hERG WT inh: -9; KCNH2 3.1 inh: -15; MCF10A rereplic: 18µM*; SW480 rereplic: inconclusive; KB-3-1 cytotox: inactive; KB-V1 cytotox: inconclusive

How did COc1ccc(-c2noc(-c3cccs3)n2)cc1OC do in these assays?
hERG WT inh: 13; KCNH2 3.1 inh: -38; MCF10A rereplic: -19%; SW480 rereplic: -17%; KB-3-1 cytotox: inconclusive; KB-V1 cytotox: inconclusive

What do the screens show for `CCOC(=O)c1ccc(NC(=O)Cn2cc(C(=O)c3ccc(CC)cc3)c(=O)c3ccc(C)nc32)cc1`?
KB-3-1 cytotox: inactive; KB-V1 cytotox: inactive

How did CCn1c(/C=C/c2c[nH]c3ccccc23)nc2ccccc2c1=O do in these assays?
hERG WT inh: 2; KCNH2 3.1 inh: -8; MCF10A rereplic: 21µM*; SW480 rereplic: inconclusive; KB-3-1 cytotox: inactive; KB-V1 cytotox: inactive

What do the screens show for `Cc1nn(-c2ccccc2)c2sc(C(=O)N(CC(=O)NC(C)(C)C)Cc3ccco3)cc12`?
hERG WT inh: -3; KCNH2 3.1 inh: -1; MCF10A rereplic: 18µM*; SW480 rereplic: 1%; KB-3-1 cytotox: inconclusive; KB-V1 cytotox: inconclusive

What do the screens show for `CN(C)/C=N/c1c(C#N)cnn1-c1ccccc1`?
hERG WT inh: 4; KCNH2 3.1 inh: 17; MCF10A rereplic: inconclusive; SW480 rereplic: -7%; KB-3-1 cytotox: inactive; KB-V1 cytotox: inactive

Results for COCCNc1nc(-c2cc(C)c(C)cc2C)cs1 ?
hERG WT inh: -12; KCNH2 3.1 inh: -11; MCF10A rereplic: 3%; SW480 rereplic: 2%; KB-3-1 cytotox: inconclusive; KB-V1 cytotox: inconclusive

Results for Cc1ccc(S(=O)(=O)Oc2ccc3ccc(O)cc3c2)cc1 ?
hERG WT inh: 21; KCNH2 3.1 inh: 6; MCF10A rereplic: 1µM*; SW480 rereplic: -17%; KB-3-1 cytotox: inactive; KB-V1 cytotox: inconclusive

Results for CNc1nc2cc([N+](=O)[O-])c([N+](=O)[O-])cc2nc1NC ?
hERG WT inh: 1; KCNH2 3.1 inh: -2; MCF10A rereplic: 25%; SW480 rereplic: -3%; KB-3-1 cytotox: 8.2µM*; KB-V1 cytotox: inactive

How did Cc1ccc(SCC(=O)Nc2cccc(NC(=O)c3ccco3)c2)cc1 do in these assays?
hERG WT inh: -5; KCNH2 3.1 inh: -17; MCF10A rereplic: inconclusive; SW480 rereplic: -8%; KB-3-1 cytotox: inactive; KB-V1 cytotox: 16µM*

How did CN1CCN(S(=O)(=O)c2ccc(Cc3ccc(S(=O)(=O)N4CCN(C)CC4)cc3)cc2)CC1 do in these assays?
hERG WT inh: -8; KCNH2 3.1 inh: 0; MCF10A rereplic: 21µM*; SW480 rereplic: 9%; KB-3-1 cytotox: inactive; KB-V1 cytotox: inactive

How did COc1ccc2cc(Br)ccc2c1CC(=O)NC(C)C do in these assays?
hERG WT inh: -10; KCNH2 3.1 inh: 15; MCF10A rereplic: -32%; SW480 rereplic: 4%; KB-3-1 cytotox: inactive; KB-V1 cytotox: inconclusive

Results for O=C(CSc1nc2c(sc3ccccc32)c(=O)n1CCc1ccccc1)NCc1ccco1 ?
hERG WT inh: 0; KCNH2 3.1 inh: 11; MCF10A rereplic: -2%; SW480 rereplic: -4%; KB-3-1 cytotox: inactive; KB-V1 cytotox: 2.1µM*

How did Cc1ccc(C(C[N+](=O)[O-])c2c(-c3ccccc3O)[nH][nH]c2=O)cc1 (stereo not drawn) do in these assays?
hERG WT inh: 0; KCNH2 3.1 inh: -9; MCF10A rereplic: 12µM*; SW480 rereplic: 15µM*; KB-3-1 cytotox: inconclusive; KB-V1 cytotox: inconclusive

What do the screens show for `CCOC(=O)c1c(NC(=O)/C=C/C(=O)O)sc(C)c1-c1ccc(C)c(C)c1`?
KCNH2 3.1 inh: -23; MCF10A rereplic: 4.1µM*; SW480 rereplic: 13%; KB-3-1 cytotox: inactive; KB-V1 cytotox: inactive

What do the screens show for `Cc1ccc(-n2c(SCC(=O)OC(C)C)nnc2-c2ccccn2)cc1`?
hERG WT inh: -12; KCNH2 3.1 inh: -3; MCF10A rereplic: -3%; SW480 rereplic: 1%; KB-3-1 cytotox: inactive; KB-V1 cytotox: 21µM*

How did O=C(CN(Cc1cccs1)S(=O)(=O)c1ccc(S(=O)(=O)NC2CCCCC2)cc1)Nc1ccccc1 do in these assays?
hERG WT inh: -1; KCNH2 3.1 inh: 11; MCF10A rereplic: inconclusive; SW480 rereplic: 29%; KB-3-1 cytotox: inconclusive; KB-V1 cytotox: 13µM*

Results for Cc1ccc2nc(-c3cccc(Br)c3)cc(C(=O)NCC3CCCO3)c2c1 (stereo not drawn) ?
hERG WT inh: 17; KCNH2 3.1 inh: 2; MCF10A rereplic: 26µM*; SW480 rereplic: 21%; KB-3-1 cytotox: inactive; KB-V1 cytotox: inactive

How did CC1(c2ccc(Cl)cc2Cl)NC(=O)N(CC(=O)NCCC2=CCCCC2)C1=O (stereo not drawn) do in these assays?
hERG WT inh: 0; KCNH2 3.1 inh: 5; KB-3-1 cytotox: inactive; KB-V1 cytotox: inconclusive

Results for CC(O)C(NS(=O)(=O)c1ccc(Cl)cc1)C(=O)OCC(=O)c1c[nH]c2ccccc12 (stereo not drawn) ?
hERG WT inh: -8; KCNH2 3.1 inh: -12; MCF10A rereplic: 22%; SW480 rereplic: 3%; KB-3-1 cytotox: inactive; KB-V1 cytotox: inactive

Results for O=C(Nc1ccc(Br)cc1)/C(=C/c1cccc([N+](=O)[O-])c1)NC(=O)C1CCCCC1 ?
hERG WT inh: -97*; KCNH2 3.1 inh: -90*; MCF10A rereplic: 18%; SW480 rereplic: -1%; KB-3-1 cytotox: inactive; KB-V1 cytotox: inactive

How did CSCCC(NC(=O)c1ccccc1Br)C(=O)N1CCCCCCC1 (stereo not drawn) do in these assays?
hERG WT inh: 6; KCNH2 3.1 inh: -1; MCF10A rereplic: 2%; SW480 rereplic: 2%; KB-3-1 cytotox: inactive; KB-V1 cytotox: inactive

Results for CC(C)(C)c1ccc(-n2ncc3c2CCCC3NC(=O)C2(C(N)=O)CC2)cc1 (stereo not drawn) ?
hERG WT inh: -13; KCNH2 3.1 inh: -7; MCF10A rereplic: inconclusive; SW480 rereplic: 3%; KB-3-1 cytotox: inactive; KB-V1 cytotox: inconclusive
